Compounds without any hit were thinned out: in the full panel of roughly 83,000, 20% have a hit.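 The test compound was applied at a single concentration to cells in 96-well plates for 48 hours, and percent growth was recorded.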 Activity calls are given as the source filed them. Rule for the calls: active = growth percent below 10; inactive = the rest.
tested on: SF-295 CNS; assay: NCI-60 one-dose screen, 48 h (100 = growth as untreated, 0 = no growth, -100 = all killed); conditions: 10 µM

Structure (SMILES)	growth
Cc1cc(C)c(CCc2cc(C)c(C)cc2C)cc1C	108% (inactive)
O=C1OCC2=C1C(c1ccc(Cl)c(Cl)c1)c1cc3c(cc1N2CCO)OCCO3 (stereo not given)	-12.8% (active)
c1ccc2c(c1)oc1c3c(ccc12)NCCC3	118% (inactive)
O=C(CNC(=O)OCc1ccccc1)NCC(=O)Oc1ccc([N+](=O)[O-])cc1	103% (inactive)
COC(=O)c1c(-c2ccccc2)csc1NC(=O)c1c(-c2ccccc2)noc1C	43.8% (inactive)
COc1cc(CNc2ccccc2C(=O)N2CCN(C(=O)c3cc(-c4cc(OC)c(OC)c(OC)c4)n4nc(-c5ccccc5)cc4n3)CC2)cc(OC)c1OC	0.214% (active)
CN1CCCNc2c(c(=O)c2=O)NCCCN(C)CCCNc2c(c(=O)c2=O)NCCCN(C)CCCNc2c(c(=O)c2=O)NCCCN(C)CCCNc2c(c(=O)c2=O)NCCCN(C)CCCNc2c(c(=O)c2=O)NCCCN(C)CCCNc2c(c(=O)c2=O)NCCCN(C)CCCNc2c(c(=O)c2=O)NCCC1	65.9% (inactive)
COc1ccc2c(c1)C(=O)c1c-2c(OCCN2CCCCC2)nc2ccc(OC)cc12	2.81% (active)
CCCCCCCCCCCCCCCCCC(=O)OCCCCCCC	99.9% (inactive)
COc1cc([C@@H]2c3cc4c(cc3C(Br)[C@H]3COC(=O)[C@H]23)OCO4)cc(OC)c1OC (stereo not given in full)	-15.4% (active)
COc1ccc(Cn2c(C(N)=O)cc3c2-c2nc(N)ncc2CCC3)cc1	98.3% (inactive)
CN(C)CCOc1nc2ccccc2c2c1-c1ccc(Cl)cc1C2=O	-27.9% (active)
CO/N=C(/C(=O)NC1C(=O)N2C(C(=O)O)=C(COC(N)=O)CSC12)c1ccco1 (stereo not given)	105% (inactive)
O=C(O)C(SC(C(=O)O)c1ccccc1)c1ccccc1 (stereo not given)	115% (inactive)
CC(=O)c1cc(Cl)ccc1O	94.1% (inactive)
O=C(NN1C(=O)CSC1c1ccc(Cl)cc1)c1cccnc1 (stereo not given)	78.3% (inactive)
N=C1c2nc3n(c2C(=O)c2nc4n(c21)CCCC4)CCCC3	-85.7% (active)
CCc1ccc2c(c1)N(CCO)C1=C(C(=O)OC1)C2c1ccccc1 (stereo not given)	86% (inactive)
CC1CC(=O)OC(C)C1 (stereo not given)	94.6% (inactive)
Oc1[nH]c2ccc(Cl)cc2c1/C=c1/ccc2c(c1)N=C(c1cc(F)cc(F)c1)N=2	46.7% (inactive)

Structure (SMILES)	growth
CCN(CC)CCN1CC(=O)Nc2cc(Cl)ccc21	103% (inactive)
CN(C)CCS(=O)(=O)CCN(C)C	110% (inactive)
FC(F)(F)c1ccc2nc(-c3nc(-c4ccccc4)n4ccccc34)[nH]c2c1	104% (inactive)
COc1cccc(C2C3=C(COC3=O)N(CCO)c3cc(OC)ccc32)c1 (stereo not given)	-20.3% (active)
O=C(O)CN1C(=O)c2cccc3cccc(c23)C1=O	99.7% (inactive)
Nc1ccn(C2CC(O)C(CO)O2)c(=O)n1 (stereo not given)	116% (inactive)
CCn1cc(C(=O)O)c(=O)c2cnc(N3CCCC3)nc21	94.7% (inactive)
O=c1cc(-c2ccccc2)[nH]n1-c1nc2ccccc2[nH]1	21.6% (inactive)
Cc1ccc(NC(=O)CSc2nc3ccccc3c(=O)n2CCc2ccccc2)c(C(=O)O)c1	91.8% (inactive)
COc1ccc(NC(=O)CSc2nc3ccccc3c(=O)n2CCc2ccccc2)cc1	91.5% (inactive)
C[N+](C)(C)c1ncnc2nc[nH]c12	87.8% (inactive)
O=C1OCC2=C1C(c1cccc(Br)c1)c1cc3c(cc1N2CCO)CCC3 (stereo not given)	-9.25% (active)
O=c1c2ccccc2nc(SCCN2CCCCC2)n1CCc1ccccc1	87.5% (inactive)
COc1cc(NC(=O)CSc2nc3ccccc3c(=O)n2CCc2ccccc2)cc(OC)c1OC	51.6% (inactive)
CC(C)=CCc1ccc(O)c(=O)cc1C(C)C	8.22% (active)
COc1ccc(C2CC(c3ccc(N(C)C)cc3)=NN2c2ccc(S(N)(=O)=O)cc2)cc1 (stereo not given)	35.2% (inactive)
Nc1ncn([C@@H]2O[C@H](CO)[C@@H](O)[C@H]2O)c(=O)n1	28.4% (inactive)
Oc1[nH]c2ccc(Cl)cc2c1/C=c1/ccc2c(c1)N=C(c1cccs1)N=2	41.4% (inactive)
CCOC(=O)CNC(=O)CCCCSc1ncnc2nc[nH]c12	127% (inactive)
N=c1c2c(-c3ccccc3)c(-c3ccccc3)n(Cc3ccccc3)c2ncn1CCCO	88.3% (inactive)

tested on: SF-539 CNS; assay: as above; conditions: 10 µM

Structure (SMILES)	growth
Cc1cc(C)c(CCc2cc(C)c(C)cc2C)cc1C	105% (inactive)
O=C1OCC2=C1C(c1ccc(Cl)c(Cl)c1)c1cc3c(cc1N2CCO)OCCO3 (stereo not given)	2.76% (active)
c1ccc2c(c1)oc1c3c(ccc12)NCCC3	93.4% (inactive)
O=C(CNC(=O)OCc1ccccc1)NCC(=O)Oc1ccc([N+](=O)[O-])cc1	104% (inactive)
COC(=O)c1c(-c2ccccc2)csc1NC(=O)c1c(-c2ccccc2)noc1C	33.2% (inactive)
COc1cc(CNc2ccccc2C(=O)N2CCN(C(=O)c3cc(-c4cc(OC)c(OC)c(OC)c4)n4nc(-c5ccccc5)cc4n3)CC2)cc(OC)c1OC	49.4% (inactive)
CN1CCCNc2c(c(=O)c2=O)NCCCN(C)CCCNc2c(c(=O)c2=O)NCCCN(C)CCCNc2c(c(=O)c2=O)NCCCN(C)CCCNc2c(c(=O)c2=O)NCCCN(C)CCCNc2c(c(=O)c2=O)NCCCN(C)CCCNc2c(c(=O)c2=O)NCCCN(C)CCCNc2c(c(=O)c2=O)NCCC1	6.63% (active)
COc1ccc2c(c1)C(=O)c1c-2c(OCCN2CCCCC2)nc2ccc(OC)cc12	20.9% (inactive)
CCCCCCCCCCCCCCCCCC(=O)OCCCCCCC	112% (inactive)
COc1cc([C@@H]2c3cc4c(cc3C(Br)[C@H]3COC(=O)[C@H]23)OCO4)cc(OC)c1OC (stereo not given in full)	-44.5% (active)
COc1ccc(Cn2c(C(N)=O)cc3c2-c2nc(N)ncc2CCC3)cc1	95.8% (inactive)
CN(C)CCOc1nc2ccccc2c2c1-c1ccc(Cl)cc1C2=O	-1.7% (active)
CO/N=C(/C(=O)NC1C(=O)N2C(C(=O)O)=C(COC(N)=O)CSC12)c1ccco1 (stereo not given)	100% (inactive)
O=C(O)C(SC(C(=O)O)c1ccccc1)c1ccccc1 (stereo not given)	115% (inactive)
CC(=O)c1cc(Cl)ccc1O	89.1% (inactive)
O=C(NN1C(=O)CSC1c1ccc(Cl)cc1)c1cccnc1 (stereo not given)	105% (inactive)
N=C1c2nc3n(c2C(=O)c2nc4n(c21)CCCC4)CCCC3	-21.7% (active)
CCc1ccc2c(c1)N(CCO)C1=C(C(=O)OC1)C2c1ccccc1 (stereo not given)	103% (inactive)
CC1CC(=O)OC(C)C1 (stereo not given)	98.5% (inactive)
Oc1[nH]c2ccc(Cl)cc2c1/C=c1/ccc2c(c1)N=C(c1cc(F)cc(F)c1)N=2	83.3% (inactive)

Structure (SMILES)	growth
CCN(CC)CCN1CC(=O)Nc2cc(Cl)ccc21	105% (inactive)
CN(C)CCS(=O)(=O)CCN(C)C	100% (inactive)
FC(F)(F)c1ccc2nc(-c3nc(-c4ccccc4)n4ccccc34)[nH]c2c1	35.1% (inactive)
COc1cccc(C2C3=C(COC3=O)N(CCO)c3cc(OC)ccc32)c1 (stereo not given)	-6.71% (active)
O=C(O)CN1C(=O)c2cccc3cccc(c23)C1=O	98.7% (inactive)
Nc1ccn(C2CC(O)C(CO)O2)c(=O)n1 (stereo not given)	98.3% (inactive)
CCn1cc(C(=O)O)c(=O)c2cnc(N3CCCC3)nc21	100% (inactive)
O=c1cc(-c2ccccc2)[nH]n1-c1nc2ccccc2[nH]1	47.6% (inactive)
Cc1ccc(NC(=O)CSc2nc3ccccc3c(=O)n2CCc2ccccc2)c(C(=O)O)c1	104% (inactive)
COc1ccc(NC(=O)CSc2nc3ccccc3c(=O)n2CCc2ccccc2)cc1	79.5% (inactive)
C[N+](C)(C)c1ncnc2nc[nH]c12	97.6% (inactive)
O=C1OCC2=C1C(c1cccc(Br)c1)c1cc3c(cc1N2CCO)CCC3 (stereo not given)	-1.5% (active)
O=c1c2ccccc2nc(SCCN2CCCCC2)n1CCc1ccccc1	90.2% (inactive)
COc1cc(NC(=O)CSc2nc3ccccc3c(=O)n2CCc2ccccc2)cc(OC)c1OC	-50% (active)
CC(C)=CCc1ccc(O)c(=O)cc1C(C)C	20% (inactive)
COc1ccc(C2CC(c3ccc(N(C)C)cc3)=NN2c2ccc(S(N)(=O)=O)cc2)cc1 (stereo not given)	114% (inactive)
Nc1ncn([C@@H]2O[C@H](CO)[C@@H](O)[C@H]2O)c(=O)n1	3.27% (active)
Oc1[nH]c2ccc(Cl)cc2c1/C=c1/ccc2c(c1)N=C(c1cccs1)N=2	81.3% (inactive)
CCOC(=O)CNC(=O)CCCCSc1ncnc2nc[nH]c12	91.2% (inactive)
N=c1c2c(-c3ccccc3)c(-c3ccccc3)n(Cc3ccccc3)c2ncn1CCCO	54.1% (inactive)
